Compound activity from PubChem.
Many of the other results were omitted from the sample, so hits are more common in it than they were.
FECH inh = inhibitors of human ferrochelatase, primary screen, biochemical, purified FECH, Ni-mesoporphyrin absorbance; actives 3.3% (n = 20,000); Ni-mesoporphyrin absorbance 550 nm; calls only at 10 µM (by protocol); Ferrochelatase, mitochondrial (Homo sapiens), P22830;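 active = enzyme reaction rate more than 3 SD below the solvent-only control wells on the same plate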;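 also: lower slope than DMSO wells means FECH inhibition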
Target sequence (P22830 whole entry, looked up): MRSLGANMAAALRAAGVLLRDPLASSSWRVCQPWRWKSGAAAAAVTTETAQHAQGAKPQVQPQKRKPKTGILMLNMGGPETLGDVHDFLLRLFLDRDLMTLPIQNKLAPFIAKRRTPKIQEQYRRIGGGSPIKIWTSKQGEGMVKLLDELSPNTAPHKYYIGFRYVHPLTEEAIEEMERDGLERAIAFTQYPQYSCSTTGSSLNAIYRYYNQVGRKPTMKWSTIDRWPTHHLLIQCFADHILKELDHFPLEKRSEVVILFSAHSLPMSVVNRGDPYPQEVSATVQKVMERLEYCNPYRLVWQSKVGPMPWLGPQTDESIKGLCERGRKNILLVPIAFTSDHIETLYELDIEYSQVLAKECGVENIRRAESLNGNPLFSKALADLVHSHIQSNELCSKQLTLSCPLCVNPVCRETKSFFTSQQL
Active calls of the source: *; i = inactive; + = active, no number.

SMILES	FECH inh
CCC/C=C/c1ccc(Cl)c(C(=O)NC)c1	i
Cc1cccc(-c2nnc(-c3nc(NCCc4ccco4)c4ccccc4n3)o2)c1	i
Cc1nccn1CC1(CNC(=O)c2ccc3cccc(F)c3n2)CC1	i
O=C1CC(=O)Nc2cc(S(=O)(=O)N3CCN(c4ccc(F)cc4)CC3)ccc2N1	+
COCC(=O)NCC1=CCCN(Cc2ccc3c(c2)OCO3)C1	i
CCOC(=O)c1ccccc1NC(=O)NCCn1c(-c2ccncc2)nc2cccnc21	+
Cc1cc(N(C)C)nc(Nc2ccc(NC(=O)c3ccco3)cc2)n1	i
CSc1nc(NCCCN(C)C)c(C#N)c(-c2ccc(Cl)cc2)n1	i
CC(C)N1CC(NC(=O)Nc2nnc(C(C)(C)C)s2)CC1=O (configuration not stated)	i
CN(Cc1ncccc1C(=O)O)Cc1nccn1Cc1ccccc1	i
CCCC(=O)Nc1nc2n(n1)C(c1c(F)cccc1Cl)C=C(c1ccc(C)cc1)N2 (configuration not stated)	i
COc1ccc(CNC(=O)C2CCCN2c2nnc(N3CCCC3=O)s2)c(OC)c1 (configuration not stated)	+
COc1cccc2c(C)cc(N3CCC(CC4CC4)(C(=O)O)CC3)nc12	i
COc1cc(Nc2cc(-n3nc(C)cc3C)ncn2)cc(OC)c1	+
CCc1cccc(C)c1NC(=O)CSC1=NS(=O)(=O)c2ccccc2N1CC	+
Cc1ccc(N2C(=O)N(Cc3cc(=O)n4ccccc4n3)c3ccccc3S2(=O)=O)cc1	i
Cc1ccc(N2C(=O)N(Cc3cc(F)cc(F)c3)c3ccccc3S2(=O)=O)c(C)c1	+
Nc1nc(N2CCCCCC2)ncc1S(=O)(=O)c1cccs1	+
Cc1cccc(CN2CCN(Cc3ccc(Cl)c(F)c3)CC2=O)c1	i
O=C(Nc1nc2n(n1)C(c1ccccc1Cl)C=C(c1ccc(Cl)cc1)N2)c1ccco1 (configuration not stated)	+
CCCc1cc(=O)n2[nH]c(CNc3ccccc3)nc2n1	+
CCOc1ccccc1N(Cc1nc2nc(C)cc(=O)n2[nH]1)C(=O)c1ccc(Cl)cc1	i
COc1ccc(NC(=O)CN2CCN(Cc3ccccc3Cl)S2(=O)=O)cc1Cl	i
COc1ccc(CN2CCCN(CC(=O)Nc3ccc4c(c3)OCCO4)S2(=O)=O)cc1	i
O=C(C1CCCO1)N1CCN(Cc2cn[nH]c2-c2ccc(F)cc2)CC1 (configuration not stated)	i
SMILES	FECH inh
O=C(CN1C(=O)c2cccnc2Sc2ccccc21)Nc1ccc(F)cc1Cl	i
O=C(NC1CCCCC1)c1nc[nH]c1C(=O)NCc1ccccn1	+
Cc1cc(COc2ccccc2)oc1C(=O)N1CC(c2ccncc2)C1	i
Cc1ccc(NC(=O)NCCn2c(-c3ccncc3)nc3cccnc32)cc1Cl	+
Cc1cc(N(C)C)nc(N2CCN(S(=O)(=O)c3ccc(F)cc3)CC2)n1	+
Cc1ccc(CNC(=O)c2nc[nH]c2C(=O)NCc2ccccc2)o1	i
Cc1ccccc1-c1nc2nc(CNc3cccc(Cl)c3C)cc(=O)n2[nH]1	i
COc1ccc(N2C(=O)CCS2(=O)=O)cc1S(=O)(=O)NCCc1ccc(F)cc1	i
COc1cccc(C(=O)N(Cc2nc3nc(C)cc(C)n3n2)c2ccc(Cl)cc2)c1	i
Cc1cccc(C(C(=O)NCc2cnc(C)cn2)N(C)C)c1 (configuration not stated)	i
O=C(NC1CC(=O)N(C2Cc3ccccc3C2)C1)c1n[nH]c2ccccc12 (configuration not stated)	i
CC(C)(C)c1ccc(-c2nc3nc(CNc4ccc(Br)cc4)cc(=O)n3[nH]2)cc1	i
CCOC(=O)c1ccc(NC(=O)CSc2ncnc3nc(N(C)C)sc23)cc1	i
COc1ccc(OC)c(NC(=O)N2CCC(n3c(C)nc4cccnc43)CC2)c1	i
CCOC(=O)c1c(NC(=O)c2ccco2)sc2c1CCN(C(C)C)C2	i
CCc1nc2cccnc2n1C1CCN(S(=O)(=O)c2ccc(C)cc2)CC1	i
Cc1ccncc1C(=O)Nc1ccccc1OCCOc1ccccc1	i
C=CCNc1nc(-c2nnc(-c3ccc(C)cc3)o2)nc2ccccc12	i
CC1CCN(C(=O)c2[nH]cnc2C(=O)NCc2ccccc2)CC1	i
O=c1cc(CNc2cccc(C(F)(F)F)c2)nc2nc(NCc3ccc(F)cc3)[nH]n12	i
COc1ccc(C)cc1-n1c(SCC(=O)O)nnc1-c1cccnc1	i
Cc1cccc(C(=O)N(Cc2nc3nc(C)cc(C)n3n2)c2cccc(C)c2)c1	i
CC(c1cncs1)N(C)S(=O)(=O)c1sc2c(c1C(=O)O)CCNC2 (configuration not stated)	i
COc1cc(OC)c(NC(=O)CN2CCCN(Cc3cc(C)ccc3C)S2(=O)=O)cc1Cl	+
CN(CCO)c1nc(Nc2cccc(F)c2)c2cnn(-c3ccccc3)c2n1	i
SMILES	FECH inh
C=CCn1cc(CN2CCc3[nH]cnc3C2Cc2ccccc2)cn1 (configuration not stated)	i
Cc1nc2c(c(=O)n1C)CCN(C(=O)C(C)Cn1cncn1)CC2 (configuration not stated)	i
CCCc1cc(C(=O)N2CCNCC2C(=O)NCc2ccccn2)ccn1 (configuration not stated)	i
Cc1cc(=O)c(C(=O)N2CCC3(CCCO3)CC2)c(C)[nH]1	i
COc1ccccc1C1CCN(C(=O)CCC(=O)NC2CCCC2)CC1	i
COc1ccccc1-n1cc(C(=O)NCCc2cnc[nH]2)cn1	i
NS(=O)(=O)c1ccc(CCNC(=O)CCCN2C(=O)c3cccnc3Sc3ccccc32)cc1	i
O=C(CN1C(=O)c2ccccc2S1(=O)=O)Nc1ccc(Cl)cc1C(F)(F)F	i
CC(C)Cn1c(CNS(=O)(=O)c2cccc(Cl)c2)nc2cccnc21	i
O=C(CN1CCN(Cc2ccc(F)cc2Cl)S1(=O)=O)Nc1ccc(Br)cc1	i
O=S(=O)(c1ccc(Br)cc1)N1CCN(c2cc(-c3ccc(F)cc3)ncn2)CC1	i
CN(CCc1ccccc1)C1(C(=O)N2CCOC(CN)C2)Cc2ccccc2C1 (configuration not stated)	i
CC(=O)c1cccc(NC(=O)CN2CCCN(Cc3ccccc3Cl)S2(=O)=O)c1	i
O=C(NC1CCc2ccccc21)c1nc[nH]c1C(=O)NCc1ccccn1 (configuration not stated)	+
CCc1c(C)nc2ncnn2c1Sc1ccc(NC(=O)Nc2cccc(C(=O)OC)c2)cc1	i
CN(Cc1nc(-c2cccnc2)no1)Cc1ccc(C2CCCO2)s1 (configuration not stated)	i
CSc1nc(NC(C)C)c(C#N)c(-c2ccc(C)cc2)n1	i
CCOc1c(N2CCN(c3cccc(C)c3)C(C)C2)c(=O)c1=O (configuration not stated)	i
